Results on 62 compounds are retold here after PubChem BioAssay AID588689 (Southern Research Specialized Biocontainment Screening …, 2011).

For the assay, the target named is Genome polyprotein (Dengue virus type 2 (strain 16681-PDK53)) (UniProt P29991). Kind of assay: Dengue-2 NS5 methyltransferase inhibitors, primary screen, biochemical, confirmation dose response (AID 588689). Conditions: Dengue-2 NS5 methyltransferase capping enzyme assay, at 25 µM, stronger effect = higher value.
Setting [1] is: measured here: pilot screen replicate inhibition.

In all, about 340,000 compounds went through this assay and about 1,000 (0.29%) were called active. No stated cut-off is given here; in the data, inconclusive means inhibition above about 29% without an active follow-up result; inactive means below that. These entries were drawn from the full list. Entries with a potency or affinity are not part of this list.

A word on the inhibition: it is the change of the read-out against control, counted positive when it falls.

Sequence of Genome polyprotein (Dengue virus type 2 (strain 16681-PDK53)) (P29991 whole entry, looked up): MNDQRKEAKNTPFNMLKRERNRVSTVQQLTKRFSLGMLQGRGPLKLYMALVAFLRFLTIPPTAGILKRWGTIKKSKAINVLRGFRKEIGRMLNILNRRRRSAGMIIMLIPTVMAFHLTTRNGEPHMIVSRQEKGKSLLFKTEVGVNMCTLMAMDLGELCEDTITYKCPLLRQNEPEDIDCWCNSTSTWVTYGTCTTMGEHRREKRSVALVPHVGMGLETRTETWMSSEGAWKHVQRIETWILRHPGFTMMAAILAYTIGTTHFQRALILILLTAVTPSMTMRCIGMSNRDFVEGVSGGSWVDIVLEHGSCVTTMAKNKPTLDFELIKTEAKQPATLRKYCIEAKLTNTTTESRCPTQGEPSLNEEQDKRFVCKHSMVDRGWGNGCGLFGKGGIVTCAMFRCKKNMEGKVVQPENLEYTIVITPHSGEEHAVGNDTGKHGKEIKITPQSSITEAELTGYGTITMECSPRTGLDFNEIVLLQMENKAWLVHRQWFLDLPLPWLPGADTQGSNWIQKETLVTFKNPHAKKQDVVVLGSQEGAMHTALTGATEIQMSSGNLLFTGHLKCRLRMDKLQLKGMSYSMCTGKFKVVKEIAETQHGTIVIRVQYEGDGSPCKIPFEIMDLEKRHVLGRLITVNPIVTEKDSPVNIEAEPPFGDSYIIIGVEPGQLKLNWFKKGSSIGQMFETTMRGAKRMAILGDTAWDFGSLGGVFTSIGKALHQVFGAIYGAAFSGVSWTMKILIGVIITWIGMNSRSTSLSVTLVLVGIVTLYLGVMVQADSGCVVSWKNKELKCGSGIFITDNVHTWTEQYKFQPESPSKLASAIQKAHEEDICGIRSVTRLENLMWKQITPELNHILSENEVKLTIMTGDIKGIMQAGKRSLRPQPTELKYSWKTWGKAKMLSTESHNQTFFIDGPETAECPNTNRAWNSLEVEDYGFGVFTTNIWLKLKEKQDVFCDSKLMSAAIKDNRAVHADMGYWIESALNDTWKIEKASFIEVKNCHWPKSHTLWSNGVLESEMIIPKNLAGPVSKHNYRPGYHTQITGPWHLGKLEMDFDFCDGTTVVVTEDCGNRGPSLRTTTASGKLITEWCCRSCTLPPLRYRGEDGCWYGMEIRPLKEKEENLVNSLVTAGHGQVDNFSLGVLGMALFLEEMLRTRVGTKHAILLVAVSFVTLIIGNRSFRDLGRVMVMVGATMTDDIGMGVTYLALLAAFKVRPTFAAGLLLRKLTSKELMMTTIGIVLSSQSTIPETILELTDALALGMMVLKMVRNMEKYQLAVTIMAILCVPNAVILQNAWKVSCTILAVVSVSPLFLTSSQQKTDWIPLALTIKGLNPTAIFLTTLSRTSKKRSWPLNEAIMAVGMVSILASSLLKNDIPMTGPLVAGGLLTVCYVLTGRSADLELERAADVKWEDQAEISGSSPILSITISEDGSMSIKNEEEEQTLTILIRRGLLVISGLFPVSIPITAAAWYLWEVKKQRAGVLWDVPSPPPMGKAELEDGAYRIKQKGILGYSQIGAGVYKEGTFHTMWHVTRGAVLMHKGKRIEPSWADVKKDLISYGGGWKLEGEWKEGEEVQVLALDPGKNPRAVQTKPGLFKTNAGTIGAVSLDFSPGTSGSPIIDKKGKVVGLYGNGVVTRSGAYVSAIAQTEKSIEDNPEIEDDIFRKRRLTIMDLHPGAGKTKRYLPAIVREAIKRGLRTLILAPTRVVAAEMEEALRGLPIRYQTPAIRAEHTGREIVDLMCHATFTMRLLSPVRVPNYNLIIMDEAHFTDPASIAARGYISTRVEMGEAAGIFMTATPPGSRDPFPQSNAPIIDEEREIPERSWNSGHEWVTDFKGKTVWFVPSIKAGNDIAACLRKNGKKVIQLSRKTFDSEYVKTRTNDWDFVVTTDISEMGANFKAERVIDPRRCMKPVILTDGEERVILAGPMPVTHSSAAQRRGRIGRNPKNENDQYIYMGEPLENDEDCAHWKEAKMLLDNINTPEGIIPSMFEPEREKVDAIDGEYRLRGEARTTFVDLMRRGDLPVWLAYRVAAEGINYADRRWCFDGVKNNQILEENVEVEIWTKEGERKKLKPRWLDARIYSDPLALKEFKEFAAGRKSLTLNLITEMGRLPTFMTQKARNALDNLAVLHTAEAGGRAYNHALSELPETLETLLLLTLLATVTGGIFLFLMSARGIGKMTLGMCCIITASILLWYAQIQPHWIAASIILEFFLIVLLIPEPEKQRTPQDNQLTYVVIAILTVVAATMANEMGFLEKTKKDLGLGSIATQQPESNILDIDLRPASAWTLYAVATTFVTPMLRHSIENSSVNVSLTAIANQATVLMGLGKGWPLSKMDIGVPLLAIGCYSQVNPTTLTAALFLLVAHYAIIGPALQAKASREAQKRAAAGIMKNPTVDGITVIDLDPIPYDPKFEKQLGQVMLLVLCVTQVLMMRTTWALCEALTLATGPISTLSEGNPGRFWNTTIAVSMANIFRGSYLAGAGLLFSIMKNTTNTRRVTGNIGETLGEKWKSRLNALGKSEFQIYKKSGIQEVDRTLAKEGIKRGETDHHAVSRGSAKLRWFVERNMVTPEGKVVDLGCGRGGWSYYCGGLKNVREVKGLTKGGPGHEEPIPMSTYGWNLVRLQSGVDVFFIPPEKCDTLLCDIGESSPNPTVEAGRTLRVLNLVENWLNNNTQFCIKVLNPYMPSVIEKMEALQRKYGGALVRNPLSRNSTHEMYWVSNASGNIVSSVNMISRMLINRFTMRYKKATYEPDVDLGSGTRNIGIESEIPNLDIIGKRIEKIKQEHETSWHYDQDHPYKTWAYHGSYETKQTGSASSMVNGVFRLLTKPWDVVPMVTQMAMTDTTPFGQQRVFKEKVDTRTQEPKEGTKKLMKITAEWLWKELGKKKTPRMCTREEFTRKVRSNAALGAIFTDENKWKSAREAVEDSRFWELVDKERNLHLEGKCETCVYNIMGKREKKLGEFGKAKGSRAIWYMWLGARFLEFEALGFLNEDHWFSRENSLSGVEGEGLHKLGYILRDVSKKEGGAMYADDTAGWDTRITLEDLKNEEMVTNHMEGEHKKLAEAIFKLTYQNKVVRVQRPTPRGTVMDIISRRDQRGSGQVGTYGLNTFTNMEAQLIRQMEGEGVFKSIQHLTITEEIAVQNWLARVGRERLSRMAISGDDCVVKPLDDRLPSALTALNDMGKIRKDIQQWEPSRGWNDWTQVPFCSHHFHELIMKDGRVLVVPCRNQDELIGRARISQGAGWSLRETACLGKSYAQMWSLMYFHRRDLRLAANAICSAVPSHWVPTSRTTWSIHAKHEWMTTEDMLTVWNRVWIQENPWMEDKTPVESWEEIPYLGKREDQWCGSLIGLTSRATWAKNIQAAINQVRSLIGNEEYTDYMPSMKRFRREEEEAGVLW

Turning to `COc1cc(NC(=O)CN2CC(c3ccccc3)CC2=O)cc(OC)c1` (centres undefined), the inhibition is 0.73% (inactive). Turning to `CCn1cc(Br)c(C(=O)N2CCN(c3ccccc3)CC2)n1`, the inhibition was -5.15% (inactive). Still for that read-out and setting: next, `N#CC(=C1C=C(Br)C(=NO)C=C1Cl)c1cccc2ccccc12`: 24.1% (inactive). Consider `COc1ccc(C(C#N)=C2C=C(Cl)C(=NO)C=C2Cl)cc1`, for which the inhibition is 27.6% (inactive). On to `Cc1cc(C)cc(NC(=O)CS(=O)(=O)c2cccc3nsnc23)c1`, for which the inhibition is -0.79% (inactive). On the same count and under the same terms, then `Cc1ccc(NS(=O)(=O)Cc2ccccc2)cc1Cl`, with -1.36% (inactive); and `CCC1CCCCN1S(=O)(=O)c1ccc2c(c1)CCN2C(C)=O` (centres undefined), with -10.9% (inactive); and `CC(=O)c1ccc(-n2c(=O)[nH]c(=O)c3c(N)c(C(=O)c4ccc(Cl)cc4)sc32)cc1`, with -6.85% (inactive). As to `CC(C)(C)OC(=O)C[C@@H]1C/C=C\C[C@@H](CC(=O)N(CCO)Cc2ccccc2)C(=O)N2CCC[C@H]2COC1=O`, the inhibition was -2.31% (inactive). The inhibition under setting [1] is -4.54%.

For `CC1=NN(c2ccc(C)cc2C)C(=O)C1C(c1cccc(O)c1)C1C(=O)N(c2ccc(C)cc2C)N=C1C` (centres undefined), the inhibition is 26.6% (inactive). For the compound `CC1=NN(c2ccc(C)cc2C)C(=O)C1C(c1ccccc1O)C1C(=O)N(c2ccc(C)cc2C)N=C1C` (centres undefined), the inhibition is 15.6% (inactive). In the case of `CCc1ccc(OCC(O)CNC(C)(C)C)cc1` (centres undefined), the inhibition was -2.07% (inactive). Take `Cn1c(/C=C/c2ccc(Cl)cc2Cl)c([N+](=O)[O-])c(=O)n(C)c1=O`: the inhibition was 2.64% (inactive). `O=[N+]([O-])c1cccc(/C=C/c2nc[nH]c2[N+](=O)[O-])c1`: the inhibition was -14.1% (inactive). Take `CCOc1ccc(/C=C/c2c([N+](=O)[O-])c(=O)n(C)c(=O)n2C)cc1`: the inhibition was 0.74% (inactive). Turning to `CCOc1ccc(/C=C\c2nc(O)c([N+](=O)[O-])c(=O)[nH]2)cc1OCC`, the inhibition is -0.66% (inactive). Turning to `O=c1[nH]c(/C=C\c2cccc(Cl)c2)nc(O)c1[N+](=O)[O-]`, the inhibition was 15.9% (inactive). Consider `Clc1ccc(/C=C/c2nc3ccccc3[nH]2)c(Cl)c1`, for which the inhibition is 3.38% (inactive). The inhibition under setting [1] was -0.3%. Turning to `Clc1ccc(C=Cc2ccccn2)c(Cl)c1`, the inhibition was 3.5% (inactive).

On to `O=[N+]([O-])c1cccc(/C=C/c2ccncc2)c1`, for which the inhibition was 2.32% (inactive).

Consider `O=[N+]([O-])c1cccc(C=NN2CCCCCC2)c1`, for which the inhibition was -2.33% (inactive). `O=c1cc(O)c2sc3nc4c(c(C(F)(F)F)c3c2[nH]1)CCCCC4`: the inhibition was 0.88% (inactive). As for `Cc1cc(-c2csc(Nc3ccccn3)n2)ccc1F`, the inhibition is -8.87% (inactive). The same measure, in the same setting: then `O=C(NCCCn1ccnc1)c1cccc(S(=O)(=O)Nc2ccccc2F)c1`, with -2.82% (inactive); and `COc1cccc(N=C2SC(CC(=O)Nc3ccccc3)C(=O)N2Cc2ccccn2)c1` (centres undefined), with -4.38% (inactive). Still for that read-out and setting: next, `COc1ccc(-c2c(-c3cc(OC)cc(OC)c3)n(C)c3ccc(-c4ccc(OC)cc4F)cc23)cc1`: -1.04% (inactive); `Cc1nc(SCC(=O)N2c3ccccc3Sc3ccccc32)n[nH]1`: -1.38% (inactive); `O=C(CSc1nnc(-c2ccccc2)n1-c1ccccc1)N1c2ccccc2Sc2ccccc21`: -3.27% (inactive). Same read-out and setting: then `COCCCNCC(O)COc1cccc2[nH]c(C)cc12` (centres undefined), with 3.64% (inactive). As for `CC1(C)CC(CC(=O)O)(c2ccccc2)CCO1` (centres undefined), the inhibition was -6.14% (inactive). For the compound `C=CCNC(=O)c1ccc(OC)cc1`, the inhibition was -4.57% (inactive). On to `Cc1ccc(S(=O)(=O)Oc2ccccc2/C=C2\SC(=O)NC2=O)cc1`, for which the inhibition was 12.8% (inactive). Take `Cc1ccc(S(=O)(=O)Oc2ccccc2/C=N/O)cc1`: the inhibition is -1.81% (inactive). Still for that read-out and setting: then `Cc1ccc(S(=O)(=O)Oc2ccccc2/C=C2/SC(=O)NC2=O)cc1`, with 6.22% (inactive); and `O=C(O)/C=C\c1ccccc1Oc1ccc(F)cc1`, with -0.72% (inactive). Take `O/N=C\c1ccccc1Oc1ccc(F)cc1`: the inhibition is -8.72% (inactive). In the case of `O=C1NC(=O)C(=Cc2ccccc2)N1`, the inhibition was -3.98% (inactive).

Take `O=c1cc(Cl)c(-c2ccccc2)n[nH]1`: the inhibition is -1.61% (inactive). Still for that read-out and setting: next, `Cc1ccc(S(=O)(=O)Oc2ccccc2/C=N/NC(N)=S)cc1`: -0.7% (inactive). Consider `COc1ccc(NS(=O)(=O)c2cc(NC(=O)C3CC3)ccc2N2CCOCC2)cc1`, for which the inhibition was 0% (inactive). `Cn1cnc([N+](=O)[O-])c1SCC(=O)NN`: the inhibition was 1.55% (inactive). In the case of `COc1ccc([N+](=O)[O-])cc1N(CC(=O)NC1CCCCC1)S(C)(=O)=O`, the inhibition is 1.47% (inactive). Turning to `COc1cccc(CN2CC(C(=O)NCCOc3ccccc3F)CCC2=O)c1` (centres undefined), the inhibition was -4.36% (inactive). Consider `O=C1Cc2cc(S(=O)(=O)N3CCNCC3)ccc2N1`, for which the inhibition is 0.77% (inactive).

On to `O=C(c1cccc(S(=O)(=O)N2CCN(c3ccc(F)cc3)CC2)c1)N1CCCC1`, for which the inhibition was -6.98% (inactive). Regarding `CCc1nc2sc(C)c(C)c2c(=O)n1CCO`, the inhibition is -0.54% (inactive). For `O=C(Oc1ccc(NC2=C(Cl)C(=O)c3ccccc3C2=O)cc1)c1ccc([N+](=O)[O-])cc1`, the inhibition is 11.5% (inactive). `N/C(=N\S(=O)(=O)c1ccccc1)c1ccc([N+](=O)[O-])cc1`: the inhibition is -9.13% (inactive). Take `CC(=O)c1cc2c(cc1F)C(C)(C)CCC2(C)C`: the inhibition is 5.57% (inactive). As to `COc1c2occc2c(OC)c2c(=O)cc(C)oc12`, the inhibition is -2.99% (inactive). On to `COc1c2ccoc2cc2oc(C)cc(=O)c12`, for which the inhibition was -4.89% (inactive). With `Cc1ccc(CC2SC(N)=NC2=O)cc1` (centres undefined), the inhibition was 0% (inactive). As to `CC(C)(C)NC(=O)NC(=O)CN1CCN(c2ccc(O)cc2)CC1`, the inhibition was 1.52% (inactive). For the compound `Cc1cc(N)n(-c2ccc(Cl)cc2)n1`, the inhibition was -6.66% (inactive). The same measure, in the same setting: next, `Cc1ccc(-n2c(C)nn(Cc3ccc([N+](=O)[O-])cc3)c2=O)cc1`: -7.53% (inactive); `Cc1cccc(-n2cc(-c3ccc([N+](=O)[O-])cc3)[nH]c2=S)c1`: -5.13% (inactive); `Cc1ccc(-n2cc3ccc([N+](=O)[O-])cc3n2)cc1`: -5.66% (inactive). Regarding `Cc1ccc(S(=O)(=O)n2cnc3cc([N+](=O)[O-])ccc32)cc1C`, the inhibition is 0.8% (inactive). The same measure, in the same setting: then `Cn1c2nc(=O)[nH]c(=O)c-2cc2ccccc21`, with -2.42% (inactive). Regarding `Cc1ccc(C)c(-n2c3nc(=O)n(C)c(=O)c-3cc3ccccc32)c1`, the inhibition was 0% (inactive).

As for `Cc1cccc(-n2cnc3cc([N+](=O)[O-])ccc32)c1`, the inhibition is 0% (inactive). Regarding `Cc1ccc(-n2c3nc(=O)[nH]c(=O)c-3cc3c(C)nn(-c4ccccc4)c32)c(C)c1`, the inhibition is 4.54% (inactive).
